Consider eight compounds from PubChem BioAssay (NCI).

The panel holds about 83,000 compounds, 20% with a hit somewhere; the sample as a whole holds those more often.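 Results are percent growth after 48 hours of single-concentration exposure. 100 means growth as in untreated cells, lower positive values show inhibition; negative values down to -100 show cell death.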 Unmarked numbers belong to inactive results. Active and inactive are the calls of the source. How the source made its calls: active means growth percent below 10; inactive means the rest.

Test systems include NCI-H23 lung; NCI-H226 lung; NCI-H322M lung; HOP-62 NSCLC; NCI-H460 lung; HOP-92 NSCLC; NCI-H522 lung; A549/ATCC NSCLC; 786-0 renal; COLO 205 colon; K-562 leukemia; MALME-3M melanoma; MDA-MB-231 breast; RXF 393 renal; SF-268 CNS; SF-295 CNS; SF-539 CNS; UACC-257 melanoma; M14 melanoma; DU-145 prostate.
What all share (experiment): NCI-60 one-dose screen, 48 h (100 = growth as untreated, 0 = no growth, -100 = all killed)
Common to all, as to conditions: 10 µM unless noted

As for `Cc1ccccc1NC(=O)Cc1csc2[n+]1C(=O)/C(=C/c1ccc([N+](=O)[O-])cc1)S2`, the growth in the experiment on NCI-H23 lung is 93.1%; with NCI-H226 lung, 91.1%; with NCI-H322M lung, 103%; in the experiment on HOP-62 NSCLC it was 86.7%; in the experiment on NCI-H460 lung, 104%; with HOP-92 NSCLC, 79.5%. Besides, the growth with NCI-H522 lung was 86.3%; with A549/ATCC NSCLC, 99.8%; in the experiment with 786-0 renal, 93.5%; with COLO 205 colon, 105%; with K-562 leukemia, 88.3%; in the experiment on MALME-3M melanoma, 99.3%. The growth is 97.7% in the experiment with MDA-MB-231 breast; 111% in the experiment with RXF 393 renal; 95.9% with SF-268 CNS; 99.7% with SF-295 CNS; 104% in the experiment with SF-539 CNS; 104% in the experiment on UACC-257 melanoma. In the experiment with M14 melanoma, the growth was 85.8%.

`CC(=O)c1ccc2c(c1)CCc1ccccc1-2`: the growth is 107% in the experiment on NCI-H23 lung; 94.7% with NCI-H226 lung; 116% in the experiment on NCI-H322M lung; 88.5% in the experiment on HOP-62 NSCLC; 107% in the experiment with NCI-H460 lung; 95.3% with HOP-92 NSCLC. The growth in the experiment with NCI-H522 lung is 110%; in the experiment on A549/ATCC NSCLC, 91%; with 786-0 renal, 83.7%; with COLO 205 colon, 110%; with DU-145 prostate it was 115%; in the experiment on K-562 leukemia it was 115%. In addition, the growth in the experiment on MDA-MB-231 breast is 109%; with RXF 393 renal, 97.4%; with SF-268 CNS, 101%; in the experiment on SF-295 CNS, 94.2%; with SF-539 CNS it was 96.8%; in the experiment on UACC-257 melanoma it was 98.2%. Further, in the experiment with M14 melanoma, the growth was 107%.

`CCCCCCCCCCCC[n+]1ccccc1` (tested in a mixture with another compound): the growth in the experiment with NCI-H23 lung is -2.11% (active); with NCI-H226 lung it was 11.3%; with NCI-H322M lung, 31.9%; in the experiment with HOP-62 NSCLC, -24.3% (active); in the experiment with NCI-H460 lung, 0.69% (active); in the experiment on HOP-92 NSCLC, -50.8% (active). The growth in the experiment on NCI-H522 lung is -53% (active); in the experiment on A549/ATCC NSCLC, -32.3% (active); in the experiment with 786-0 renal it was -50% (active); in the experiment with DU-145 prostate, 11.7%; with K-562 leukemia, -33.3% (active); in the experiment with MALME-3M melanoma, -38.3% (active). Moreover, the growth in the experiment with MDA-MB-231 breast was -30.4% (active); in the experiment with SF-268 CNS, -8.98% (active); in the experiment with SF-295 CNS, -35.1% (active); in the experiment with SF-539 CNS it was -10.5% (active); in the experiment on UACC-257 melanoma, -52.3% (active); in the experiment on M14 melanoma, -56.6% (active).

With `OCCOSCCO`, the growth was 107% in the experiment with NCI-H23 lung; 102% with NCI-H226 lung; 119% in the experiment on NCI-H322M lung; 104% in the experiment on HOP-62 NSCLC; 111% in the experiment on NCI-H460 lung; 124% in the experiment with HOP-92 NSCLC. The growth is 96.1% in the experiment with NCI-H522 lung; 111% in the experiment on A549/ATCC NSCLC; 100% in the experiment with 786-0 renal; 119% with COLO 205 colon; 122% with DU-145 prostate; 102% in the experiment with K-562 leukemia. Also, the growth in the experiment with MDA-MB-231 breast is 121%; in the experiment with RXF 393 renal, 100%; in the experiment on SF-268 CNS, 119%; with SF-539 CNS it was 100%; in the experiment on UACC-257 melanoma it was 102%; with M14 melanoma, 100%.

As for `c1ccc2sc(SSN3CC4CCC(CC4)C3)nc2c1`, the growth in the experiment with NCI-H23 lung is 107%; in the experiment with NCI-H226 lung it was 100%; in the experiment on NCI-H322M lung it was 96%; in the experiment with HOP-62 NSCLC, 119%; in the experiment with NCI-H460 lung it was 115%; in the experiment with HOP-92 NSCLC, 110%. The growth in the experiment on NCI-H522 lung was 28.9%; in the experiment on 786-0 renal it was 129%; with COLO 205 colon, 128%; in the experiment with DU-145 prostate, 128%; with K-562 leukemia, 91.8%; with MALME-3M melanoma, 101%. Besides, the growth in the experiment on MDA-MB-231 breast was 101%; in the experiment with RXF 393 renal, -29.5% (active); in the experiment on SF-268 CNS, 122%; with SF-295 CNS, 108%; in the experiment with SF-539 CNS, 94.9%; with UACC-257 melanoma, 120%. Besides, the growth in the experiment on M14 melanoma was 110%.

As for `CCN(CC)CCNc1ccc([N+](=O)[O-])c2sc3ccccc3c(=O)c12`, the growth with NCI-H23 lung was 34.6%; in the experiment with NCI-H226 lung, 18.4%; in the experiment with NCI-H322M lung, 14.2%; in the experiment with HOP-62 NSCLC it was 16.9%; in the experiment with NCI-H460 lung, 3.12% (active); in the experiment on HOP-92 NSCLC, 16.9%. Moreover, the growth with NCI-H522 lung was 12.7%; in the experiment on A549/ATCC NSCLC, 7.92% (active); in the experiment with 786-0 renal it was 37.2%; in the experiment with COLO 205 colon it was 1.96% (active); in the experiment with K-562 leukemia, 10.2%; in the experiment with MALME-3M melanoma it was -8.2% (active). For the same compound, the growth in the experiment with MDA-MB-231 breast was 56.2%; in the experiment on RXF 393 renal it was 5.72% (active); in the experiment on SF-268 CNS, 32.2%; with SF-295 CNS it was 7.95% (active); with SF-539 CNS, 21.9%; in the experiment with UACC-257 melanoma it was 29.3%. Further, the growth in the experiment on M14 melanoma was 34.1%.

On to `O=C(O)c1ccc2c(c1)C(=O)c1ccccc1C2=O`, for which the growth was 103% in the experiment with NCI-H23 lung; 92% in the experiment on NCI-H226 lung; 102% in the experiment with NCI-H322M lung; 90.9% in the experiment with HOP-62 NSCLC; 105% in the experiment with NCI-H460 lung; 93.9% in the experiment on HOP-92 NSCLC. Moreover, the growth was 98.6% in the experiment on NCI-H522 lung; 103% with 786-0 renal; 100% in the experiment with COLO 205 colon; 98.5% with DU-145 prostate; 88.7% in the experiment on K-562 leukemia; 102% in the experiment with MALME-3M melanoma. Besides, the growth was 94.1% in the experiment on MDA-MB-231 breast; 110% in the experiment on RXF 393 renal; 98.3% in the experiment on SF-268 CNS; 100% in the experiment on SF-295 CNS; 97.7% with SF-539 CNS; 101% with M14 melanoma.

Regarding `COc1cc(/C=C2\SC(=S)N(/C=C/c3nc4ccccc4[nH]c3=O)C2=O)cc(OC)c1OC`, the growth with NCI-H23 lung is 69.7%; with NCI-H226 lung, 76.6%; with NCI-H322M lung, 89.1%; with HOP-62 NSCLC, 65.8%; with NCI-H460 lung, 92.1%; in the experiment on HOP-92 NSCLC it was 53.3%. Moreover, the growth with NCI-H522 lung is 60.3%; in the experiment on A549/ATCC NSCLC it was 67.5%; with 786-0 renal, 76.6%; with COLO 205 colon, 101%; in the experiment with DU-145 prostate, 97.7%; with K-562 leukemia it was 88.1%. Besides, the growth is 80.1% in the experiment on MDA-MB-231 breast; 77.7% in the experiment with RXF 393 renal; 77.5% with SF-268 CNS; 88.4% in the experiment with SF-295 CNS; 95.2% with SF-539 CNS; 79.2% in the experiment with UACC-257 melanoma. In addition, in the experiment with M14 melanoma, the growth was 75.4%.
